Bioassay records: PubChem, several laboratories
Shown are actives, neighbours in structure and some others; about 1.8% of the full set was active somewhere.
Bfl-1 A1 inh: inhibitors of the anti-apoptotic protein A1, read as caspase activation; caspase activation, % (no concentration beside the values); 0.066% of 330,000 active; MEF A1-2A-BIM cells, Caspase-Glo 3/7 luminescence, 3 h; percent of clofoctol response, vehicle zero;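 active = over half of replicate activation scores above 10%, or exactly half above 10 with the replicate mean above 10; inconclusive = replicate mean below 10 yet half the replicates above 10; inactive = over half of replicates below 10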
SUMO Mot1 rescue: inhibitors of SUMOylation pathway: yeast Mot1-301 growth rescue; 1% of 320,000 active; growth rescue, % at 18.8 µM; AID 2716; S. cerevisiae Mot1-301 growth rescue, ATP luminescence, 38.5C; percent above DMSO median, 100 means doubled;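 active = every valid replicate shows activation above 250% relative to neutral control wells; inactive = the rest, any valid replicate at or below 250%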
aDG glyco act: alpha-DG glycosylation activation | Pro5-aDG cells, alpha-DG glycosylation AlphaScreen (IIH6); 0% Pro5, 100% B10-LARGE cell signal | activation, % at 10 µM | 0.22% of 360,000 active | AID 624168;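 active = activation of at least 8% versus controls, or a plate z-score of at least 8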;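 note: Pro5 are CHO cells carrying HIG-tagged alpha-DG that lacks glycosylation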
AI-2 QS modul: Vibrio harveyi AI-2 quorum sensing modulation | Vibrio harveyi JMH597 AI-2 luminescence/OD600 ratio, 9 h; hits give low values; strain lacks LuxN and CqsS sensors; 0 = neutral-control median | activity change, % at 7.5 µM | 0.4% of 300,000 active | AID 2094; in the data active = activity change below about -75%, passing the limit was not always enough; inconclusive = no clear call, values can overlap the other calls;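 note: luminescence divided by OD600 gain over 9 h not by final OD600 alone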
ARNT TACC3 PPI: ARNT/TACC3 interaction disruption; Q9Y6A5; AlphaScreen His-ARNT PAS-B/GST-TACC3 binding, luminescence; TACC3 fragment carries E629A point mutation; inhibition, % at 9.99 µM; 0.66% of 390,000 active; AID 623870;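 active = mean inhibition of replicates at least 50% and at least half of replicates each reaching 50%; inconclusive = half or more replicates reach 50% but mean below 50%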
JMH597 growth rt: retest: blocks Vibrio harveyi JMH597 growth; shares compounds with AI-2 QS modul; growth inhibition, % at 7.5 µM; 1% of 750 active; AID 2726; OD600 absorbance, 9 h; lacks LuxN and CqsS sensors;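 active = every replicate shows growth inhibition above 50%; inconclusive = at least half, but not all, replicates pass that cutoff; inactive = fewer than half of replicates pass it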
BB721 lum counter: retest counter-screen: lowers luminescence of constitutive-QS Vibrio harveyi BB721 | shares compounds with AI-2 QS modul | AID 2727 | inhibition, % at 7.5 µM | 9 h | 95% of 750 active;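 active = inhibition above about 80% in every replicate, not just on average, limit read from the data; inconclusive = at least half of replicates past the limit, but not all; inactive = fewer than half of replicates past the limit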
BB721 growth: retest Vibrio harveyi BB721 growth inhibition; shares compounds with AI-2 QS modul; growth inhibition, % at 7.5 µM; OD600 absorbance, 9 h; 3% of 750 active;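 active = every replicate shows growth inhibition above 50%; inconclusive = at least half but not all replicates above 50% inhibition; inactive = under half of replicates above 50% inhibition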
JMH597 AI-2 mod: Vibrio harveyi AI-2 signaling luminescence modulation – JMH597 strain, confirmation; shares compounds with AI-2 QS modul; Vibrio harveyi JMH597 AI-2 quorum sensing luminescence, 9 h; luxN and CqsS knockout, AI-2 only; inhibition, % at 7.5 µM; 97% of 750 active; AID 2736;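 active = every replicate shows more than 75% inhibition of signal versus neutral control wells; inconclusive = half to three quarters of replicates exceed 75% inhibition; inactive = fewer than half of replicates exceed 75% inhibition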
Of the large screens only hits and unclear results are named; the others gave an inactive call (follow-up assays come after a bar, where shown).

COc1cccc(OCc2nc(-c3ccc(Br)o3)no2)c1	AI-2 QS modul -83 (no result: SUMO Mot1 rescue) | JMH597 growth rt inactive | BB721 lum counter 96 | BB721 growth inactive | JMH597 AI-2 mod 97
Cc1ccc(S(=O)(=O)N(C)C[C@H]2Oc3ccc(NC(=O)CCCCCC(=O)Nc4ccccc4N)cc3C(=O)N([C@@H](C)CO)C[C@H]2C)cc1	none (no result: Bfl-1 A1 inh, SUMO Mot1 rescue, aDG glyco act, AI-2 QS modul)
CC1(c2ccccc2)NC(=O)N(CC(=O)NCCC2=CCCCC2)C1=O (stereo unspecified)	AI-2 QS modul -90 (no result: SUMO Mot1 rescue, ARNT TACC3 PPI) | JMH597 growth rt inactive | BB721 lum counter 91 | BB721 growth inactive | JMH597 AI-2 mod 95
COc1cccc(OCc2nc(-c3cccc([N+](=O)[O-])c3)no2)c1	AI-2 QS modul -83 (no result: ARNT TACC3 PPI) | JMH597 growth rt inactive | BB721 lum counter 86 | BB721 growth inactive | JMH597 AI-2 mod 93
CC(C)(O)C#Cc1ccc([C@H]2[C@@H](CO)N3CCCCN(C(=O)c4cccnc4)C[C@H]23)cc1	none (no result: Bfl-1 A1 inh, SUMO Mot1 rescue, aDG glyco act, AI-2 QS modul)
N#Cc1nc(-c2ccc(F)cc2)oc1NCc1cccc2c1OCO2	AI-2 QS modul inconclusive | JMH597 growth rt inactive | BB721 lum counter 89.4 | BB721 growth inactive | JMH597 AI-2 mod 92.6
CC(CNC(=O)c1cc(COc2c(F)cccc2F)on1)Oc1cccnc1 (stereo unspecified)	AI-2 QS modul -91 | JMH597 growth rt inactive | BB721 lum counter 94 | BB721 growth inactive | JMH597 AI-2 mod 96
CCOC(=O)N1CCN(C(=O)CNC(=O)C23CC4CC(CC(C4)C2)C3)CC1	none
COC(=O)c1ccc(C)c(NC(=O)Cn2cnc3ccccc3c2=O)c1	AI-2 QS modul -86.1 | JMH597 growth rt inactive | BB721 lum counter 94.3 | BB721 growth inactive | JMH597 AI-2 mod 95.8
CC(Nc1ccc(Cl)cc1)c1cc(Cl)ccc1O (stereo unspecified)	none
Cc1ccc(S(=O)(=O)NCCC(=O)OCC(=O)N2CCCC2=O)cc1	none
CCn1c(=O)n(CC)c2cc(N3CCCC3)c(NC(=O)c3ccc(OC)c(Br)c3)cc21	none
O=C(Cn1cnc2ccccc2c1=O)Nc1ccc2c(c1)CCC2	AI-2 QS modul -82.6 | JMH597 growth rt inactive | BB721 lum counter 98.8 | BB721 growth inactive | JMH597 AI-2 mod 99.0
O=C(CNC(=O)c1ccc(Cl)cc1)NCCCn1ccnc1	none
CC(NC(=O)/C(C#N)=C/c1ccc(OCC(=O)O)cc1)c1ccccc1 (stereo unspecified)	none
COc1ccc(CNc2ccc(C(=O)O)cc2)cc1	AI-2 QS modul -95 | JMH597 growth rt inactive | BB721 lum counter 99 | BB721 growth inactive | JMH597 AI-2 mod 99
CC(=O)c1c(C)cc(C)c(CSc2nnc(-c3ccco3)o2)c1C	AI-2 QS modul -81 | JMH597 growth rt inactive | BB721 lum counter 89 | BB721 growth inactive | JMH597 AI-2 mod 91
O=C1N2CCCc3cccc(c32)C12Nc1ccccc1S2 (stereo unspecified)	none (no result: Bfl-1 A1 inh, SUMO Mot1 rescue)
O=C(COc1ncnc2ccccc12)NCCC1=CCCCC1	none
CCCC(=O)NC(=S)Nc1ccccc1F	AI-2 QS modul -85 | JMH597 growth rt inactive | BB721 lum counter 92 | BB721 growth inactive | JMH597 AI-2 mod 87
Cc1ccsc1/C=N/NC(=O)CNC(=O)c1ccccc1	AI-2 QS modul inconclusive | JMH597 growth rt inactive | BB721 lum counter 93 | BB721 growth inactive | JMH597 AI-2 mod 95
Cc1nn(CCC(=O)NNC(=S)Nc2ccc(Cl)cc2)c(C)c1[N+](=O)[O-]	none
O=C(c1ccc(COc2ccc(Cl)cc2)o1)N1CCN(Cc2ccc3c(c2)OCO3)CC1	SUMO Mot1 rescue 402, AI-2 QS modul -97 | JMH597 growth rt 133 | BB721 lum counter 100 | BB721 growth 111 | JMH597 AI-2 mod 100
Nc1cc(Oc2ccc(Cl)cc2Cl)nc(N)n1	AI-2 QS modul -95 (no result: ARNT TACC3 PPI) | JMH597 growth rt inactive | BB721 lum counter 99 | BB721 growth inactive | JMH597 AI-2 mod 99
CC(Nc1ccc(Br)cn1)c1cc(Cl)ccc1O (stereo unspecified)	AI-2 QS modul -86 (no result: Bfl-1 A1 inh, SUMO Mot1 rescue) | JMH597 growth rt inactive | BB721 lum counter 96 | BB721 growth inactive | JMH597 AI-2 mod 97
O=C(NCc1ccccc1F)Nc1ccc([N+](=O)[O-])cc1	AI-2 QS modul inconclusive | JMH597 growth rt inactive | BB721 lum counter 91 | BB721 growth inactive | JMH597 AI-2 mod 93
Cc1ccnc(NC(=O)c2cccs2)c1	none
COc1ccc(S(=O)(=O)N2CCN(c3ccc(F)cc3)CC2)cc1C(=O)N1CCCC1	none
CC(=O)c1cccc(OCc2cc(C(=O)N(C)Cc3cnccn3)no2)c1	AI-2 QS modul inconclusive | JMH597 growth rt inactive | BB721 lum counter 92 | BB721 growth inactive | JMH597 AI-2 mod 95
COc1ccc(/C=N/Nc2ccc(C(=O)O)cc2)cc1OC	AI-2 QS modul -93 | JMH597 growth rt inactive | BB721 lum counter 96 | BB721 growth inactive | JMH597 AI-2 mod 97
COc1cccc(OCCCN2CCCCC2)c1	none
Cn1cnc(S(=O)(=O)Nc2ccc(OC(F)(F)F)cc2)c1	AI-2 QS modul inconclusive (no result: SUMO Mot1 rescue) | JMH597 growth rt inactive | BB721 lum counter inactive | BB721 growth inactive | JMH597 AI-2 mod 88
Cc1ccsc1/C=N/Nc1ccc(C(=O)O)cc1	AI-2 QS modul -91 | JMH597 growth rt inactive | BB721 lum counter 98 | BB721 growth 65 | JMH597 AI-2 mod 99
Nn1c(SCC(=O)Nc2c(F)cc(F)cc2Br)nnc1C1CCCCC1	none
CN(CC(=O)Nc1ccc(F)cc1)C(=O)CSc1nc2ncc(Cl)cc2[nH]1	none
CSc1nnc(-c2ccccc2)o1	AI-2 QS modul inconclusive | JMH597 growth rt inactive | BB721 lum counter inactive | BB721 growth inactive | JMH597 AI-2 mod inactive
Nn1c(SCc2ccc([N+](=O)[O-])cc2)nc2ccccc2c1=O	AI-2 QS modul -97 | JMH597 growth rt inactive | BB721 lum counter 97 | BB721 growth inactive | JMH597 AI-2 mod 97
O=C(c1cc(COc2c(F)cccc2F)on1)N1CCc2ccccc2C1	AI-2 QS modul inconclusive | JMH597 growth rt inactive | BB721 lum counter 87 | BB721 growth inactive | JMH597 AI-2 mod 91
COCC#Cc1ccc([C@@H]2[C@H]3CN(Cc4cccnc4)CCCCN3[C@H]2CO)cc1	none (no result: Bfl-1 A1 inh, SUMO Mot1 rescue, aDG glyco act, AI-2 QS modul)
O=C(CNC(=O)c1cccs1)N/N=C/c1ccc(Cl)cc1	AI-2 QS modul -87 | JMH597 growth rt inactive | BB721 lum counter 96 | BB721 growth inactive | JMH597 AI-2 mod 96
Cc1nc2ccccc2cc1OCc1ccccc1	AI-2 QS modul -81 | JMH597 growth rt inactive | BB721 lum counter 93 | BB721 growth inconclusive | JMH597 AI-2 mod 96
O=C(CSc1ccccc1)Nc1ccc(S(=O)(=O)Nc2ncccn2)cc1	none
